Values joined by “and” are separate entries in the source; they are usually repeats but may differ in a detail not shown here. Equal values may be shown once. The campaign covered roughly 300,000 compounds. About 37,000 (12%) were called active. The sample as a whole holds a higher share of actives than the screen did. Unmarked numbers belong to inactive results. Rule as the data show it: active = max response mostly above about 13% (no sharp cut-off); inactive = mostly below about 14%.
experiment: Cycloheximide Counterscreen for Small Molecule Inhibitors of Shiga Toxin; settings: cell reporter, cycloheximide protein synthesis inhibition counterscreen; stronger effect = higher value; also: read at 38.3 µM for the half of the compounds with a filed dose; 0% is about no effect

| Structure (SMILES) | max response |
| --- | --- |
| S=C(Nc1ccc(Br)cc1)NC1CCN(Cc2ccccc2)CC1 | -1.87% |
| CCC1=C(OC(=O)N(CC)CC)N2C(=O)OC(=NCCc3c[nH]c4ccccc34)[C@]2(C)[C@H]2C1=CC[C@H]1C(=O)N(CC)C(=O)[C@H]12 | -4.31% |
| CC(Sc1nnnn1C1CCCCC1)C(=O)O (centres undefined) | 5.78% |
| C/C(=N\NC(=O)Cc1ccc(Br)cc1)c1cccnc1 | 1.49% |
| O=C(COC(=O)/C=C/c1ccc(S(=O)(=O)N2CCCCCC2)cc1)NCc1ccccc1Cl | 0.471% |
| COc1ccccc1-c1nc(SC)n[nH]1 | 23.3% (active) |
| O=C(O)c1ccc(N/N=C/c2ccc3ncccc3c2)cc1 | 40% (active) |
| COC(=O)c1ccc(-c2noc(CN(Cc3ccccn3)CC3CCCO3)n2)cc1 (centres undefined) | -2.22% |
| Cc1ccn2cc(-c3nonc3C)cc2c1 | 11.7% (active) |
| Cc1nc(-c2ccc(Cl)cc2)sc1C1(C)CC(c2ccccc2F)=NO1 (centres undefined) | 20.7% (active) |
| CCOC(=O)c1cc(OC(=O)c2ccccc2Cl)n(-c2ccccc2)n1 | 28.5% |
| N#CC1(NC(=O)COC(=O)CCN=C2NS(=O)(=O)c3ccccc32)CCCCC1 | -3.22% |
| CCOC(=O)c1cc(C)nc(S(C)(=O)=O)c1C#N | 24.3% (active) |
| Cc1ccc(-n2c(SCC(=O)NCCC3=CCCCC3)nc3n[nH]c(C)c3c2=N)cc1Cl | -7.25% |
| COc1ccccc1N(CC(=O)Nc1ccccc1C(=O)N1CCCC1)S(C)(=O)=O | -4.06% |
| O=c1c2c(nc3cc(-c4cccc(Cl)c4)[nH]n13)CCCC2 | 52.1% (active) |
| Cc1sc2nc(SCC(N)=O)n(C)c(=O)c2c1C | -2.39% |
| COc1ccc(Cl)cc1NC(=O)CN(C)C(=O)CCCc1c[nH]c2ccccc12 | -3.1% |
| OCCC(O)CO (centres undefined) | -4.13% and -5.85% and -2.71% |
| CC(C)NC(=S)NN=C1CCCCCCCCCCC1 | 16.4% |
| COC(=O)C1C(=O)c2c([nH]c(C(=O)OCCSC)c2C)CC1C (centres undefined) | 51.7% (active) |
| Cc1ccc(C)c(-n2c(SCC(=O)O)nc3sc4c(c3c2=O)CCCC4)c1 | -4.29% |
| O=C(c1cccs1)N1CCN(C(=O)N2CCOCC2)CC1 | -2.36% |
| COC(=O)c1cc(C(=O)NC(C)C2CC3CCC2C3)cc([N+](=O)[O-])c1 (centres undefined) | -12.3% |

| Structure (SMILES) | max response |
| --- | --- |
| CCOc1ccccc1NS(=O)(=O)c1c[nH]c(C(=O)OC)c1 | -0.295% |
| COc1ccc(NC(=O)C(Br)C(C)C)cc1 (centres undefined) | 10.3% |
| CC(=O)N1CC[n+]2c(-c3ccc([N+](=O)[O-])cc3)csc21 | 6.33% |
| CN(C(=O)CSc1nc(C2CC2)nc2ccccc12)c1nc(-c2ccccc2)cs1 | 4.58% |
| O=C(O)c1ccc(Cn2c(=S)[nH]c3cc(Cl)ccc3c2=O)cc1 | -2.92% |
| CC(C)(C)OC(=O)CNC(=O)c1[nH]cnc1C(=O)N[C@@H](Cc1ccccc1)C(=O)OCc1ccccc1 | -1.14% |
| O=C(Nc1nnc(Cc2ccccc2)s1)c1cnccn1 | 9.38% |
| CCC(=O)c1ccc(OC(=O)/C=C/c2cc(OC)c(OC)c(OC)c2)cc1 | -6.8% |
| CCOC(=O)c1c(C)[nH]c(C2=NNC(=NC(C)COC)SC2)c1C (centres undefined) | 42.6% (active) |
| COc1ccc(S(=O)(=O)N(C)CC(=O)Nc2ccc3c(c2)OCCO3)cc1OC | 18.2% (active) |
| CCC1=NN2C(=N)/C(=C/c3cc(C)n(-c4ccccc4)c3C)C(=O)N=C2S1 | 4.37% |
| O=S(=O)(NC1CC1)c1ccc(F)c(F)c1 | -2.05% |
| O=C(NNC(=S)NC1CCCCC1)c1ccccc1Cl | 5.48% |
| COc1ccc(NC(=O)COC(=O)c2ccncc2)c(OC)c1 | 0.0404% |
| COc1ccccc1N1CCN(C(=O)c2cc(-c3ccc(Cl)c(Cl)c3)on2)CC1 | -1.8% |
| COc1ccc(CN2CCCC(C(=O)N3CCCCC3)C2)cc1 (centres undefined) | -1.73% |
| CC(C)(O)C#Cc1ccc(CN2CCC(CO)(CCc3ccccc3)CC2)cc1 | -2.91% |
| CCOc1cc(C(C(=O)NCC2CCCO2)N(C(=O)Cn2nnc3ccccc32)c2cccc(OC)c2)ccc1O (centres undefined) | -2.76% |
| CCN(CC)C(=O)c1sc2nc(-c3ccccc3)ccc2c1N | 63.5% (active) |
| CC(C)CCNC(=O)Cn1c(=O)oc2cc(S(=O)(=O)N3CC(C)CC(C)C3)ccc21 (centres undefined) | -7.3% |
| CCCc1cc(C(=O)Nc2ccc(Cl)cn2)cs1 | 30.5% (active) |
| Cc1ccccc1CSc1nnc(-c2cccnc2)n1N | 16.2% |
| CC(C)C(=O)Nc1cccc(C(=O)Nc2ccc3c(c2)OCO3)c1 | 58.7% (active) |
| Cc1ccc(S(=O)(=O)N(C)CC(=O)OCC(=O)Nc2ccccc2)cc1 | 3.68% |

| Structure (SMILES) | max response |
| --- | --- |
| COc1ccccc1OC(C)C(=O)Nc1ccc(S(=O)(=O)Nc2nccs2)cc1 (centres undefined) | -6.41% |
| CC(C)[C@H](NC(=O)N1c2ccccc2NC(=O)[C@@H]1C(C)C)C(=O)N[C@H](C(=O)O)c1ccccc1 | 5.5% |
| Cc1cc(C)cc(N(CCC#N)C(=O)CN2C(=O)NC3(CCCC3)C2=O)c1 | 1.6% |
| N#Cc1ccc(CSc2nnc(-c3ccccn3)n2-c2ccc(Cl)cc2)cc1 | -3.26% |
| COc1cccc(NC(=O)CN2CCN(CC(=O)Nc3ccccc3Cl)CC2)c1 | -0.686% |
| O=C(COC(=O)CCCNC(=O)c1ccc(Cl)cc1)Nc1cc(Cl)ccc1Cl | -0.294% |
| O=C1Nc2ccc([N+](=O)[O-])cc2C1=Nc1cccc(CO)c1 | -2.88% |
| CC1CCCN(S(=O)(=O)c2ccc(N(C(=O)c3cnccn3)C(C(=O)NC3CCCCC3)c3cccs3)cc2)C1 (centres undefined) | -3.46% |
| CC(CC(=O)N1CCN(c2ccccc2)CC1)S(=O)(=O)c1ccc2c(c1)NC(=O)CS2 (centres undefined) | 1.2% |
| CC(C)Sc1ncnc2c1cnn2-c1ccccc1 | 46.6% (active) |
| C=CCn1c(SCC(=O)NC)nnc1C12CC3CC(CC(C3)C1)C2 | -1.24% |
| O=C(Nc1ccc(F)cc1)C1CCN(C(=O)c2ccc([N+](=O)[O-])cc2)CC1 | 3.26% |
| CCN(CC)S(=O)(=O)c1ccc(-c2cn3ccc(C)cc3n2)cc1 | 45.6% (active) |
| Cc1ccccc1OCC(=O)Nc1nnc(S(=O)(=O)N2CCCC2)s1 | 1.8% |
| CCOc1ccc(OCc2ccc(C(=O)N(C)c3ccccc3)o2)cc1 | 2.57% |
| COc1cccc(NCCC(=O)c2cccc([N+](=O)[O-])c2)c1 | 34.7% (active) |
| Cc1oc(-c2ccccc2F)nc1CS(=O)CC(=O)NCCN1CCCCC1C (centres undefined) | -6.49% |
| COc1ccc(/C=N/Nc2ncnc3sc4c(c23)CCCC4)cc1O | 27.5% (active) |
| COC(=O)CSc1nc2c(c(C3CC=CCC3)c1C#N)CCC2 (centres undefined) | -1.01% |
| CCc1nn(CCCC(=O)NC(C)c2ccccc2)c(=O)c2cc3occc3n12 (centres undefined) | 10.1% |
| COc1cccc(NC(=O)c2ccc(S(=O)(=O)N(C)C)cc2)c1 | 9.95% |
| CCSc1nc(C)c(CCOc2cccc(C)c2)c(=O)[nH]1 | 1.14% |
| O=C(N/N=C/c1ccc(OC(=O)c2ccccc2Cl)cc1)c1ccc(O)cc1 | -3.06% |
| COc1ccc(Cl)cc1NC(=O)[C@@H]1CCCN1C(=O)c1cccs1 | 4.64% |

| Structure (SMILES) | max response |
| --- | --- |
| CCc1ccc(Oc2nc([N+](=O)[O-])nn2C)cc1 | -1.09% |
| Cc1ccc(C(=O)N/C(=C\c2cn(S(=O)(=O)N(C)C)c3ccccc23)C(=O)N2CCCC2)cc1 | -4.36% |
| CNC(=O)C1CCN(S(=O)(=O)c2c(C)noc2/C=C/c2cccc(C)c2)CC1 | -3.52% |
| CCC(=O)Nc1ccc(S(=O)(=O)Nc2c(NC)c3ccccc3oc2=O)cc1 | 11% |
| COCCn1cnc2c1c(=O)n(CC(=O)NN)c(=O)n2Cc1ccccc1 | -14.6% |
| CC(C)(C)NC(=O)NCc1ccco1 | -1.96% |
| COC(=O)c1ccc(Sc2ccc(F)cc2)c(N)c1 | 24.1% (active) |
| CCOc1ccccc1N1CCN(C(=S)Nc2ccc(S(N)(=O)=O)cc2)CC1 | -1.52% |
| C/C(=N\N)c1c(-c2ccccc2)c2cc(Br)ccc2[nH]c1=O | 1% |
| CC(=O)N/C(=N/c1nc(C)cc(C)n1)Nc1ccc(F)cc1F | -4.27% |
| COC(=O)c1sccc1NC(=O)c1cc(OC)c(OC)c(OC)c1 | 1.99% |
| Cc1ccccc1-c1nnc(SCC(=O)NCc2ccc3c(c2)OCO3)n1C | -2.35% |
| Cc1ccc(NC(=O)c2c(NC(=O)CCC(=O)O)sc3c2CCCCC3)cc1 | 39.3% (active) |
| Brc1ccc(C2CC(c3ccccc3)=Nc3ccccc3N2)cc1 (centres undefined) | 43.8% (active) |
| Cc1nn(-c2ncc(C(F)(F)F)cc2Cl)c(=O)n1-c1ccccc1 | 0.461% |
| COc1ccccc1NC(=O)C1=C(C)NC(=O)NC1c1ccc(C)s1 (centres undefined) | -3.68% |
| CC1CCN(C(=O)c2ccc3c(=O)n4c(nc3c2)CCCCC4)CC1 | 14.9% |
| COc1ccc(CNC(=O)CCN2C(=O)c3ccccc3C2=O)cc1 | -8.4% |
| CCC(C)(C)n1nnnc1CN1CCN(c2nc3ccc(C)cc3cc2C#N)CC1 | -1.82% |
| CN1CCN(C(=O)COc2ccc(C(C)(C)C)cc2Br)CC1 | -0.455% |
| COc1ccc(C/C(C)=N/NC(=O)c2ccncc2)cc1 | 3.76% |
| COC(=O)c1cc(S(=O)(=O)N2CCN(c3cc(C)ccc3C)CC2)c[nH]1 | 1.68% |
